Measurements published in PubChem BioAssay AID1159580 (chemical genetic matrix, 2015).
Hit rate of the full screen: of about 5,500 compounds, about 2,000 (36%) were called active. About 18% were inconclusive and are not listed. Rule as the data show it: active = normalized growth mostly below about 0.91 (no sharp cut-off); inconclusive = no clear call, values can overlap the other calls; inactive = mostly above about 0.92. Some of the results follow.

Assay: chemical genetic growth profiling, strain panel (AID 1159580);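 also: tested at 20 µM; growth read once vehicle control cultures reached saturation at 30 °C; 1 = growth at the plate median or of vehicle wells; lower values mean less growth of the strain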
Conditions: S. cerevisiae deletion strains, growth OD
[1] = locus YAR019C, strain CDC15, active compounds read low
[2] = locus YBL105C, strain PKC1, active compounds read low
[3] = locus YBR135W, strain CKS1, active compounds read low
[4] = locus YBR136W, strain MEC1, active compounds read low
[5] = locus YBR160W, strain CDC28, active compounds read low
[6] = locus YDL017W, strain CDC7, active compounds read low
[7] = locus YDL028C, strain MPS1, active compounds read low
[8] = locus YDL101C, strain DUN1, active compounds read low
[9] = locus YDL108W, strain KIN28, active compounds read low
[10] = locus YDL132W, strain cdc53, active compounds read low
[11] = locus YDL214C, strain PRR2, active compounds read low
[12] = locus YDR052C, strain DBF4, active compounds read low
[13] = locus YDR054C, strain cdc34, active compounds read low
[14] = locus YDR226W, strain ADK1, active compounds read low
[15] = locus YDR477W, strain SNF1, active compounds read low
[16] = locus YER123W, strain YCK3, active compounds read low
[17] = locus YER133W, strain GLC7, active compounds read low
[18] = locus YFL009W, strain cdc4, active compounds read low
[19] = locus YFL029C, strain CAK1, active compounds read low
[20] = locus YFR003C, strain YPI1, active compounds read low
[21] = locus YFR019W, strain FAB1, active compounds read low
[22] = locus YFR028C, strain CDC14, active compounds read low
[23] = locus YGR040W, strain KSS1, active compounds read low
[24] = locus YGR052W, strain FMP48, active compounds read low
[25] = locus YGR092W, strain DBF2, active compounds read low
[26] = locus YHR030C, strain SLT2, active compounds read low
[27] = locus YHR079C, strain IRE1, active compounds read low
[28] = locus YHR082C, strain KSP1, active compounds read low
[29] = locus YHR205W, strain SCH9, active compounds read low
[30] = locus YIL147C, strain SLN1, active compounds read low
[31] = locus YJL095W, strain BCK1, active compounds read low
[32] = locus YJL128C, strain PBS2, active compounds read low
[33] = locus YJL157C, strain FAR1, active compounds read low
[34] = locus YJR016C, strain ILV3, active compounds read low
[35] = locus YJR066W, strain TOR1 (second series), active compounds read low
[36] = locus YJR066W, strain TOR1, active compounds read low
[37] = locus YKL048C, strain ELM1, active compounds read low
[38] = locus YKL067W, strain YNK1, active compounds read low
[39] = locus YKL101W, strain HSL1, active compounds read low
[40] = locus YKL193C, strain SDS22, active compounds read low
[41] = locus YKL203C, strain TOR2, active compounds read low
[42] = locus YLR113W, strain HOG1, active compounds read low
[43] = locus YLR133W, strain CKI1, active compounds read low
[44] = locus YLR403W, strain SFP1, active compounds read low
[45] = locus YML070W, strain DAK1, active compounds read low
[46] = locus YMR001C, strain CDC5, active compounds read low
[47] = locus YMR205C, strain PFK2 (second series), active compounds read low
[48] = locus YMR277W, strain FCP1, active compounds read low
[49] = locus YNL006W, strain LST8, active compounds read low
[50] = locus YNL020C, strain ARK1, active compounds read low
[51] = locus YNL161W, strain CBK1, active compounds read low
[52] = locus YNL183C, strain NPR1, active compounds read low
[53] = locus YNL207W, strain RIO2, active compounds read low
[54] = locus YNL222W, strain SSU72, active compounds read low
[55] = locus YNL307C, strain MCK1 (second series), active compounds read low
[56] = locus YOL078W, strain AVO1, active compounds read low
[57] = locus YOL136C, strain PFK27, active compounds read low
[58] = locus YOR061W, strain CKA2, active compounds read low
[59] = locus YOR119C, strain RIO1, active compounds read low
[60] = locus YOR231W, strain MKK1, active compounds read low
[61] = locus YOR329C, strain SCD5, active compounds read low
[62] = locus YPL031C, strain PHO85, active compounds read low
[63] = locus YPL153C, strain RAD53, active compounds read low
[64] = locus YPL204W, strain HRR25, active compounds read low
[65] = locus YPL209C, strain IPL1, active compounds read low
[66] = locus YPL256C, strain CLN2, active compounds read low
[67] = locus YPR025C, strain CCL1, active compounds read low
[68] = locus YPR106W, strain ISR1, active compounds read low
[69] = locus YPR111W, strain DBF20, active compounds read low
[70] = strain NNK1, active compounds read low
[71] = strain TSCII, active compounds read low

Measured: normalized growth

O=C(NNc1ccccc1F)c1ccno1
inactive: [1] 0.981 | [2] 0.97 | [3] 0.976 | [4] 0.98 | [5] 0.977 | [6] 0.987 | [7] 0.981 | [8] 0.979 | [9] 0.983 | [10] 0.973 | [11] 0.942 | [12] 0.979 | [13] 0.975 | [14] 0.983 | [15] 0.948 | [16] 0.869 | [17] 0.957 | [18] 0.986 | [19] 0.979 | [20] 0.982 | [21] 0.92 | [22] 0.982 | [23] 0.915 | [24] 1.01 | [25] 0.904 | [26] 0.959 | [27] 0.952 | [28] 0.998 | [29] 0.934 | [30] 0.983 | [31] 0.937 | [32] 0.972 | [33] 0.929 | [34] 0.979 | [35] 0.886 | [36] 1.01 | [37] 0.937 | [38] 0.943 | [39] 0.905 | [40] 0.978 | [41] 1.01 | [42] 0.863 | [43] 0.93 | [44] 0.934 | [45] 0.906 | [46] 0.979 | [47] 0.95 | [48] 0.986 | [49] 0.993 | [50] 0.929 | [51] 0.979 | [52] 0.937 | [53] 0.984 | [54] 0.976 | [55] 0.924 | [56] 0.98 | [57] 0.909 | [58] 0.884 | [59] 0.996 | [60] 0.888 | [61] 0.985 | [62] 0.964 | [63] 0.909 | [64] 0.937 | [65] 0.976 | [66] 0.914 | [67] 0.978 | [68] 0.968 | [69] 0.961 | [70] 0.983 | [71] 0.977

Cc1cc(Cl)ccc1NNC(=O)c1ccno1
inactive: [1] 0.974 | [2] 0.958 | [3] 0.981 | [4] 0.968 | [5] 0.966 | [6] 0.97 | [7] 0.979 | [8] 0.967 | [9] 0.97 | [10] 0.987 | [11] 0.933 | [12] 0.968 | [13] 0.961 | [14] 0.976 | [15] 0.944 | [16] 0.884 | [17] 0.938 | [18] 0.974 | [19] 0.96 | [20] 0.967 | [21] 0.925 | [22] 0.979 | [23] 0.917 | [24] 0.996 | [25] 0.912 | [26] 0.954 | [27] 1 | [28] 1 | [29] 0.902 | [30] 0.971 | [31] 0.931 | [32] 0.927 | [33] 0.919 | [34] 0.987 | [35] 0.87 | [36] 1.01 | [37] 0.912 | [38] 0.939 | [39] 0.903 | [40] 0.971 | [41] 0.978 | [42] 0.871 | [43] 0.908 | [44] 0.903 | [45] 0.903 | [46] 0.962 | [47] 0.938 | [48] 0.978 | [49] 0.975 | [50] 0.912 | [51] 0.972 | [52] 0.953 | [53] 0.966 | [54] 0.978 | [55] 0.907 | [56] 0.977 | [57] 0.889 | [58] 0.946 | [59] 0.977 | [60] 0.899 | [61] 0.963 | [62] 0.942 | [63] 0.916 | [64] 0.904 | [65] 0.958 | [66] 0.958 | [67] 0.975 | [68] 0.945 | [69] 0.957 | [70] 0.955 | [71] 0.972

Cc1cc(Cl)ccc1NNC(=O)c1snnc1C
active: [26] 0.815 | [42] 0.84
inactive: [1] 0.971 | [2] 0.949 | [3] 0.967 | [4] 0.949 | [5] 0.959 | [6] 0.951 | [7] 0.969 | [8] 0.968 | [9] 0.955 | [10] 0.978 | [11] 0.907 | [12] 0.957 | [13] 0.974 | [14] 0.977 | [15] 0.907 | [16] 0.816 | [17] 0.909 | [18] 0.979 | [19] 0.957 | [20] 0.957 | [21] 0.885 | [22] 0.958 | [23] 0.881 | [24] 0.965 | [25] 0.824 | [27] 0.919 | [28] 0.979 | [29] 0.919 | [30] 0.966 | [31] 0.888 | [32] 0.943 | [33] 0.881 | [34] 0.977 | [35] 0.841 | [36] 0.972 | [37] 0.935 | [38] 0.919 | [39] 0.914 | [40] 0.96 | [41] 0.962 | [43] 0.891 | [44] 0.887 | [45] 0.865 | [46] 0.951 | [47] 0.922 | [48] 0.958 | [49] 0.974 | [50] 0.894 | [51] 0.956 | [52] 0.942 | [53] 0.96 | [54] 0.956 | [55] 0.794 | [56] 0.954 | [57] 0.885 | [58] 0.866 | [59] 0.96 | [60] 0.878 | [61] 0.963 | [62] 0.911 | [63] 0.881 | [64] 0.874 | [65] 0.943 | [66] 0.881 | [67] 0.955 | [68] 0.976 | [69] 0.979 | [70] 0.955 | [71] 0.962

Cc1nnsc1C(=O)NNc1ccc(F)cc1F
inactive: [1] 0.951 | [2] 0.951 | [3] 0.956 | [4] 0.961 | [5] 0.956 | [6] 0.949 | [7] 0.97 | [8] 0.956 | [9] 0.965 | [10] 0.955 | [11] 0.706 | [12] 0.954 | [13] 0.929 | [14] 0.953 | [15] 0.711 | [17] 0.827 | [18] 0.965 | [19] 0.941 | [20] 0.968 | [22] 0.952 | [23] 0.789 | [24] 0.646 | [25] 0.636 | [27] 0.925 | [28] 0.85 | [29] 0.924 | [30] 0.967 | [31] 0.544 | [32] 0.938 | [33] 0.804 | [34] 0.962 | [35] 0.683 | [36] 0.791 | [37] 0.952 | [38] 0.819 | [39] 0.917 | [40] 0.96 | [41] 0.928 | [43] 0.812 | [44] 0.883 | [45] 0.696 | [46] 0.949 | [47] 0.906 | [48] 0.959 | [49] 0.975 | [50] 0.92 | [51] 0.945 | [52] 0.837 | [53] 0.961 | [54] 0.954 | [55] 0.678 | [56] 0.955 | [57] 0.808 | [59] 0.911 | [60] 0.908 | [61] 0.958 | [62] 0.858 | [63] 0.832 | [64] 0.917 | [65] 0.943 | [67] 0.957 | [68] 0.963 | [69] 0.966 | [70] 0.977 | [71] 0.947
active: [16] 0.459 | [21] 0.584 | [26] 0.831 | [42] 0.683 | [66] 0.602
